Experimental data from PubChem BioAssay (NCATS).
Records with an inconclusive call do not appear. A number with no mark means an inactive call. Active and inactive are the calls of the source. The call rests on the fitted dose curve; in most records, active means well fitted inhibition curve with a large enough effect; inconclusive means small, poorly fitted or top-dose-only effect; inactive means no such curve, though single readings can be large or run the other way.

target: Retinaldehyde dehydrogenase 3 (Homo sapiens) (UniProt P47895); assay: qHTS for Inhibitors of the Aldehyde Dehydrogenase Family (ALDH1A3) Primary screen (AID 2061315); settings: ALDH inhibition qHTS; series mostly up to 56 µM; activity change, negative = inhibition: at the top concentration;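 on activity change, negative = inhibition: plate controls were DMSO vehicle for no effect and reference inhibitor for full effect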
Potency means the concentration at half of the fitted maximal effect.

Row | SMILES | activity change, negative = inhibition | Potency
1 | C=C1C(=O)OC2C1CCC(=C)C1CC(OC(C)=O)C(=C)C12 (stereo unspecified) | 14.5% | 
2 | CCOC(=O)C1=C(N)Oc2ccc(Br)cc2C1C(C#N)C(=O)OCC (stereo unspecified) |  | inactive
3 | Cn1cc(Nc2cnccc2C(=O)O)c2cccnc21 | 128% | 
4 | Cn1cc(-c2ccc3ncc(Cc4ccc5ncccc5c4)n3n2)cn1 | -8.32% | 
5 | OC[C@@]1(O)CO[C@@H](OC[C@H]2O[C@@H](Oc3c[nH]c4ccccc34)[C@H](O)[C@@H](O)[C@@H]2O)[C@@H]1O | 0.0144% [at 28 µM] | 
6 | C=C1C(=O)OC2CC(C)=C(C(C)CCCO)C(O)C12 (stereo unspecified) | -10.2% | 
7 | Clc1ncoc1-c1c[nH]c2ccccc12 | 52.1% | 
8 | CC1=CC(=O)C(=C(C)C)CC2C(C)(O)CCC12O (stereo unspecified) | 9.78% | 
9 | COc1ccc(-c2c(-c3cc(C(=O)O)ccn3)ncn2C)cc1 | 66.9% | 
10 | COC(=O)c1c(C)cc(OC(=O)c2c(C)cc(OC)cc2OC)cc1O[C@@H]1O[C@H](CO)[C@@H](O)[C@H](O)[C@H]1O | 13.5% [at 28 µM] | 
11 | O=C(O)c1cc(O[C@@H]2O[C@H](CO[C@@H]3OC[C@@H](O)[C@H](O)[C@H]3O)[C@@H](O)[C@H](O)[C@H]2O)c2ccccc2c1O |  | 2.82 µM (active)
12 | CC1=C2CC3C(CCC3(C)O)C(C)(O)CC2OC1=O (stereo unspecified) | 10.8% | 
13 | Cn1cc(-c2ccncc2)c(-c2ccc(OCc3ccc4ccccc4n3)cc2)n1 | -12.4% | 
14 | Cc1[nH]c(/C=C2\C(=O)Nc3cc(-c4ccccc4)ccc32)c(C)c1CCC(=O)O | -2.35% | 
15 | O=C1NC(=O)C(c2cn(-c3ccccc3)nc2-c2ccc(F)cc2)N1 (stereo unspecified) | -10.9% | 
16 | Oc1ccc(Nc2nc(-c3ccc(Cl)cc3)cs2)cc1 | -21.3% | 
17 | CC1(C)O[C@@]2(C)CC[C@@H]1C[C@@H]2OC1OC(CO)C(O)C(O)C1O (stereo partly specified) | 10.6% | 
18 | CC(CC(C)O[C@@H]1O[C@H](CO)[C@@H](O)[C@H](O)[C@H]1O)OC(=O)/C=C/c1ccc(O)cc1 (stereo partly specified) | -7.56% [at 28 µM] | 
19 | Cc1ccc(CN2CCNCC2)cc1NC(=O)CNc1ccc(F)c(F)c1 | -9.52% | 
20 | C=CC(=O)Nc1cccc(Nc2nc(Nc3ccc(Oc4ccnc(C(=O)NC)c4)cc3)ncc2F)c1 | 15% | 
21 | Nc1cccc(CNC(=O)c2ccc(Oc3ccc(OCc4cccc(F)c4)cc3)nc2)c1 | -5.13% | 
22 | O=C(O)c1cn(C2CC2)c2cc(N3C[C@@H]4C[C@H]3CN4)c(F)cc2c1=O | 59.7% | 
23 | COc1ccc(NC(=O)c2ccc(-c3ccc(C(N)=O)cc3C)cc2)cc1N1CCN(C)CC1 | 0.713% | 
24 | C/C=C/C=C/c1cc2c(C=O)c(O)c(CC=C(C)C)cc2o1 | -2.9% | 
25 | CCOC(=O)C1=C(N)Oc2ccc(Cl)cc2C1C(C#N)C(=O)OCC (stereo unspecified) | -1.17% | 
26 | CC(C)=C1CC2C(CCC2(C)O)C(C)(O)CC1=O (stereo unspecified) | 11.9% | 

target: Aldehyde dehydrogenase 1A1 (Homo sapiens) (UniProt P00352); assay: qHTS for Inhibitors of the Aldehyde Dehydrogenase Family (ALDH1A1) Confirmatory screens (AID 2061316); settings: ALDH inhibition qHTS; series mostly up to 47.3 µM; activity change, negative = inhibition: at the top concentration; further: nearly all actives have a fitted effect of over 65% in size; on activity change, negative = inhibition: on the % scale 0 is the no-effect control and ±100 the full control effect

Row | SMILES | Potency | activity change, negative = inhibition | outcome
27 | COc1cccc(-c2ccc(NC(=O)C3=C(C(=O)O)CCC3)c(F)c2)c1 | 12.7 µM (active) |  | 
28 | Cn1cc(-c2ccc3ncc(Cc4ccc5ncccc5c4)n3n2)cn1 |  | -16.9% | 
29 | OC[C@@]1(O)CO[C@@H](OC[C@H]2O[C@@H](Oc3c[nH]c4ccccc34)[C@H](O)[C@@H](O)[C@@H]2O)[C@@H]1O |  |  | inactive [at 25.5 µM]
30 | CC1=CC(=O)C(=C(C)C)CC2C(C)(O)CCC12O (stereo unspecified) |  | -4.98% | 
31 | COc1ccc(-c2c(-c3cc(C(=O)O)ccn3)ncn2C)cc1 |  | -27.3% | 
32 | COc1ccc(-c2ccn(CC[C@](C)(C(=O)NO)S(C)(=O)=O)c(=O)c2)c(F)c1 | 2.52 µM (active) |  | 
33 | Cc1ccc(NC(=O)N2CCN(c3nc(N)nc4sc(-c5cccnc5)nc34)CC2)cc1 | 28.3 µM (active) |  | 
34 | O=C(O)c1cc(O[C@@H]2O[C@H](CO[C@@H]3OC[C@@H](O)[C@H](O)[C@H]3O)[C@@H](O)[C@H](O)[C@H]2O)c2ccccc2c1O | 0.693 µM (active) |  | 
35 | CC1=C2CC3C(CCC3(C)O)C(C)(O)CC2OC1=O (stereo unspecified) |  | -9.04% | 
36 | Cn1cc(-c2ccncc2)c(-c2ccc(OCc3ccc4ccccc4n3)cc2)n1 |  | -25.8% | 
37 | Cc1[nH]c(/C=C2\C(=O)Nc3cc(-c4ccccc4)ccc32)c(C)c1CCC(=O)O |  | -18.1% | 
38 | O=C1NC(=O)C(c2cn(-c3ccccc3)nc2-c2ccc(F)cc2)N1 (stereo unspecified) |  | -4.62% | 
39 | CC1(C)O[C@@]2(C)CC[C@@H]1C[C@@H]2OC1OC(CO)C(O)C(O)C1O (stereo partly specified) |  | -6.54% [at 25.5 µM] | 
40 | Cc1ccc(CN2CCNCC2)cc1NC(=O)CNc1ccc(F)c(F)c1 | 12.7 µM (active) |  | 
41 | C=CC(=O)Nc1cccc(Nc2nc(Nc3ccc(Oc4ccnc(C(=O)NC)c4)cc3)ncc2F)c1 |  |  | inactive
42 | O=C(O)c1cn(C2CC2)c2cc(N3C[C@@H]4C[C@H]3CN4)c(F)cc2c1=O | 31.8 µM (active) |  | 
43 | COc1ccc(NC(=O)c2ccc(-c3ccc(C(N)=O)cc3C)cc2)cc1N1CCN(C)CC1 |  |  | inactive
44 | C/C=C/C=C/c1cc2c(C=O)c(O)c(CC=C(C)C)cc2o1 | 11.3 µM (active) |  | 
45 | CCOC(=O)C1=C(N)Oc2ccc(Cl)cc2C1C(C#N)C(=O)OCC (stereo unspecified) |  | -18.5% | 
46 | CN1CCN(C(=O)CN[C@@H]2C[C@H]2c2ccc(OCc3ccccc3)cc2)CC1 | 20.1 µM (active) |  | 
